# Source: ChEMBL document CHEMBL4513216, “Probing the Open Global Health Chemical Diversity Library for Multistage-Active Starting Points for Next-Generation Antimalarials” (ACS Infect Dis, 2020)
# Among all 68,000 compounds or so, about 2,700 (4%) showed an effect of 50% or more. Many of the other results were omitted from the sample, so strong results are more common in it than they were.
# Tested on: Plasmodium berghei
# Assay: Screen against P. berghei liver stage (PbLuc), transformed with Luciferase, at 2uM
# Type: functional, HepG2
# Conditions: tested at 2 uM
row,Compound,INHIBITION [%]
1,CCNc1cc2c(nn1)CCN(C(=O)C(C)c1c(C)noc1C)C2 (stereo unspecified),-45.83
2,COCC(=O)NC1CC2(CCN(Cc3ccco3)CC2)c2ccccc21 (stereo unspecified),-40.39
3,Cn1ccnc1CN1CCC2(CC1)COC2,24.23
4,Cc1cc(-c2cnc(N3CCC(C(N)=O)CC3)nc2C(C)C)on1,-12.93
5,O=C1CN(C(=O)CN(CC2CCC2)CC(F)(F)F)CCN1,19.92
6,Cc1nc(CN2CCCC(NCCCc3ccccc3)C2)no1 (stereo unspecified),-6.4
7,Cc1cc(C(F)(F)F)cc(N2C[C@@H](CN3CCOCC3)[C@@H](CO)C2)n1,-18.71
8,COc1cc(F)cc(NC(=O)NCc2cccc(N(C)C)n2)c1,23.92
9,Cc1ccc([C@@]2(O)CC[C@@H]3CN(S(=O)(=O)C(C)C)C[C@@H]32)cc1,40.31
10,CCc1ncncc1C(=O)Nc1ccc2ccn(CCN(C)C)c2c1,38.87
11,Cc1ccc(C(=O)NCCN2CCOCC2)c(=O)[nH]1,-84.65
12,CCOc1cccc(CCNC(=O)Cc2cccc(O)c2)n1,26.74
13,Cc1nc(C(=O)N2CCCCC2c2ccc(CN(C)C)cc2)c(C)o1 (stereo unspecified),46.21
14,CN1C(=O)[C@@H]2CC[C@H]1CN(c1ncnc3ccsc13)C2,14.82
15,Cc1c(Cl)c(C(=O)N2C[C@@H](C(=O)O)[C@H](c3cccnc3)C2)nn1C,69.71
16,CCOc1ccc(C(=O)NCCCNc2ncccn2)cc1,50.59
17,O=C(C1CCCOC1)N1CCCc2ccccc21 (stereo unspecified),53.29
18,CCn1c(C2CCN(C(=O)c3ccc4sc(C)nc4c3)CC2)n[nH]c1=O,26.49
19,Cc1cc(C)cc(N(C)S(=O)(=O)c2cc(C(=O)O)cs2)c1,-8.84
20,c1cnc(-c2noc(C3CN(Cc4ccsc4)C3)n2)cn1,5.39
21,Cc1ccccc1-n1cnc(Cl)c1CO,-40.04
22,CCN(Cc1ccccc1)C(=O)CN1CCCC(Cn2cncn2)C1 (stereo unspecified),33.16

row,Compound,INHIBITION [%]
1,O=C1CC(c2ccncc2)C2(CCN(CC3CC3)CC2)N1 (stereo unspecified),22.2
2,CCCc1nc(C)cc(N2CCC3(CCC(=O)N(CCCO)C3)CC2)n1,-25.22
3,Cc1cn[nH]c1C1COCCN1C(=O)c1ccc2c(c1)CCCC2 (stereo unspecified),72.17
4,O=C(Cn1cccc2cc(-c3ccc(F)cc3)nc1-2)N1CCC(O)CC1,92.28
5,CCCS(=O)(=O)N1C[C@@H]2CN(Cc3ccoc3)CCO[C@@H]2C1,33.4
6,CN(C)C(=O)COc1ccccc1CN1CCCC2(C1)CN(C)C(=O)O2 (stereo unspecified),-38.26
7,NC1CCCCN(Cc2ccccc2CS(=O)(=O)c2ccccc2)C1 (stereo unspecified),21.97
8,CNC(=O)CC1CC2(CCN(c3ncccn3)CC2)c2ccccc21 (stereo unspecified),2.87
9,CC(SCCC(=O)NC(N)=O)c1cccc(F)c1 (stereo unspecified),4.07
10,CN(C)C[C@@H]1OC[C@H]2CN(Cc3ccoc3)CC[C@H]21,0.13
11,CCC(O)C1CCN(C(=O)Nc2nc(-c3ccccc3)ns2)CC1 (stereo unspecified),57.92
12,Cc1cnc(N2CC3(CCN(C(=O)c4ccoc4)C3)C2)nc1,-18.49
13,O=C(COCc1ccccc1)Nc1ccccn1,62.51
14,CCc1cc(N2CCC(n3cc(C(=O)NCC(C)C)nn3)CC2)ncn1,-71.68
15,Fc1cnc(N2CCC3(CC2)CN(Cc2cccs2)CCO3)nc1,43.29
16,COCCO[C@H]1CCN(C(=O)c2ccno2)[C@H]1Cc1cnn(C)c1,1.02
17,O=C(CN1CC(c2nc(-c3ccco3)no2)C1)NCC1CCCO1 (stereo unspecified),23.01
18,CC(=O)Nc1nc(COc2nc(C)no2)cs1,-4.89
19,COc1cccc(CN2CCCC(c3nn(C)c4nccnc34)C2)c1 (stereo unspecified),22.81
20,CC(Cn1cccn1)NC(=O)NCCN1CCCCCC1=O (stereo unspecified),50.03
21,COc1cccc(-c2noc(C3CCN(Cc4ccccc4F)C3)n2)c1 (stereo unspecified),35.56
22,CN(Cc1ccccc1F)C(C(N)=O)c1ccccc1 (stereo unspecified),24.62

row,Compound,INHIBITION [%]
1,NC(=O)c1ccc(CN2CCC(N3CCCC3)CC2)cc1,-29.69
2,COCC(=O)N1CCC(c2csc(NC(C)=O)n2)CC1,-2.2
3,COc1ccc(C)cc1CN(C)CCCNS(C)(=O)=O,-81.99
4,Cc1cccc2cc(CO)c(N3Cc4cnc(C(C)(C)C)nc4C3)nc12,30.89
5,CC(=O)N1N=C(c2ccccc2)OC1C(=O)NCCc1ccc(O)cc1 (stereo unspecified),26.64
6,COc1c(CNC2CCCc3ccccc32)c(C)nn1C (stereo unspecified),11.28
7,CN(CCCOc1ccccc1)Cc1nc2c(cnn2C)c(=O)[nH]1,-31.57
8,O=C(c1ccoc1)N1CCO[C@]2(CCC[C@@H]2COCc2ccncc2)C1,35.48
9,CN(C)CCN1CC2(CCN(C(=O)c3cnccn3)CC2)OC1=O,-48.69
10,Cc1cc(F)ccc1NC(=O)NCC(C)N1CCOCC1 (stereo unspecified),48.59
11,Cc1cnn(C2CCCN(C(=O)c3ccc(-n4cnnn4)cc3)C2)c1 (stereo unspecified),15.4
12,CC(=O)N1CCC2(CCCN(S(=O)(=O)c3ccccc3)C2)C1 (stereo unspecified),52.36
13,Cc1cccc(-c2nc(C)nn2CC(=O)NC(C)C)c1,-15.28
14,CC(=O)N1CCC2(C1)CN(S(=O)(=O)c1ccccc1)C2,56.76
15,Cn1cc(CNc2ccc(F)c(N3CCCS3(=O)=O)c2)cn1,30.06
16,O=C(CCn1ncc2c(Cl)cccc21)NCC1CC1,20.8
17,CC(C)N1CCC2(CCCN(C(=O)c3cncn3C)C2)CC1,51.36
18,Cc1ccc(C(C)NC(=O)Cc2c(C)nc3c(c2C)c(=O)[nH]n3C)o1 (stereo unspecified),-30.5
19,CCc1nc(CN2CCCN(C(=O)C3CCC3)CC2)cs1,23.86
20,Cc1ccc(Cl)cc1NC(=O)C1CSc2ncc(C)c(=O)n2C1 (stereo unspecified),61.06
21,N#Cc1cccnc1N1CCCN(C(=O)CCc2cccs2)CC1,10.1
22,CC(=O)N1CCCN(C(=O)NCc2cc[nH]n2)CC1,-27.69

row,Compound,INHIBITION [%]
1,CCCn1ncc(C(=O)NC(C)c2c(C)nn(CC)c2C)c1C (stereo unspecified),-21.14
2,Cc1cc(CNc2ccc3nc(C)sc3c2)no1,-32.33
3,COc1cccc(-c2cc(C3CCCNC3)ccn2)c1 (stereo unspecified),17.29
4,CN1CC2(CCN(CC3CC3)CC2)COc2ccccc2S1(=O)=O,-22.64
5,O=C(CNC(=O)C1CCCC1)NCC(O)c1ccc2ccccc2c1 (stereo unspecified),9.78
6,O=C(O)CCC(=O)N1CCN(CC2CC2)c2ncccc2C1,18.6
7,Cc1ccc(-c2c[nH]c([C@@H]3COCCN3Cc3cccnc3)n2)cc1,3.84
8,Cn1cc(CNC2CCc3c(ccc(=O)n3Cc3cccnc3)C2)cn1 (stereo unspecified),17.69
9,O=C1N(Cc2ccc(F)c(F)c2)CCCC12CCN(C1CCCC1)C2 (stereo unspecified),23.18
10,CSCC(=O)N1CCCC(n2ccnc2C(C)C)C1 (stereo unspecified),-47.97
11,CN(Cc1ccccn1)C(=O)[C@]12COC[C@H]1CN(Cc1cnn(C)c1)C2,0.3
12,Cc1nc(-n2nc(C3CC3)cc2NC(=O)C(C)C)[nH]c(=O)c1C,55.52
13,CCN1C[C@@H]2C[C@H](C(=O)Nc3ccccc3)[C@H](C1)O2,37.65
14,O=C(CN1CCC(C(=O)c2cc(F)ccc2F)CC1)NC1CCCC1,-21.84
15,CC(=O)N(C)C1CCN(C(=O)NCC(C)Cc2cccs2)CC1 (stereo unspecified),60.9
16,Cc1noc(C2CCN(C(=O)CCc3ccccn3)CC2)n1,9.36
17,CCN(CC)S(=O)(=O)N1C[C@@H](c2ccccc2)[C@H]2[C@H]1CCCCCN2C,20.71
18,O=C(NCCc1ccccc1Cl)NCC1(O)CCSC1 (stereo unspecified),-41.73
19,FC(F)(F)c1nc(NC2CCc3ncnn3C2)c2ccccc2n1 (stereo unspecified),-8.8
20,Cn1cc(CCNC(=O)NC2CCS(=O)(=O)C2)cn1 (stereo unspecified),0.3
21,CCc1ccccc1OCC(=O)N1CCOCC1c1ncon1 (stereo unspecified),53.58
22,O=C(Cc1ccc2c(c1)OCCO2)NCCc1nnc2n1CCC2,-29.94

row,Compound,INHIBITION [%]
1,O=C([C@@H]1C[C@H]2[C@H](CCN2Cc2nccs2)O1)N1CCOCC1,-16.93
2,Clc1cccc(N[C@H]2CCCN[C@H]2Cc2ccccc2)c1,-34.37
3,O=C(Cc1ccsc1)NCCc1ccoc1,42.8
4,CCn1cnnc1CNC(=O)N1CCN(c2ccccc2O)CC1,-3.06
5,Cc1n[nH]c2c1C(c1ccncc1)SCC(=O)N2 (stereo unspecified),19.08
6,COc1c(Cl)cccc1NCc1csc(NC(C)=O)n1,-49.16
7,CCCS(=O)(=O)NC(C)C(=O)NCc1ccc(N2CCCC2)nc1 (stereo unspecified),-5.15
8,CC(C)n1cnnc1CNC(=O)CCCOc1ccccc1F,18.74
9,CN(Cc1cccc(Cl)c1)S(=O)(=O)N1CCOCC1,50.74
10,O=C(CN1CCC(Nc2ncccn2)CC1)Nc1ccccc1,36.28
11,O=C(CCCc1nc(-c2ccccc2)no1)N1CCN(CCO)CC1,41.76
12,COCCN1CCC2(CC1)CN(C(=O)c1cccs1)CCO2,57.31
13,CC(NC(=O)CCCn1cnc2ccccc2c1=O)c1ncn[nH]1 (stereo unspecified),22.27
14,Cc1noc(C)c1S(=O)(=O)NC(=O)COc1ccc2c(c1)CCC2,56.78
15,CC1CN(CC(=O)NC2CCOCC2)CCN1Cc1nccn1C (stereo unspecified),-0.99
16,COc1ccc(NC(=O)CN2CCS(=O)(=O)CC2)cn1,-9.39
17,CCC(O)CN1CCN(C(=O)c2ccn(-c3cccc(F)c3)n2)CC1 (stereo unspecified),52.3
18,CCn1nc(CC(C)C)cc1C(=O)NCC(F)(F)F,1.04
